# Measured values as given in PubChem BioAssay (NCATS).
# Records with an inconclusive call do not appear. A number with no mark means an inactive call. The source made the active and inactive calls. The call rests on the fitted dose curve; in most records, active means well fitted inhibition curve with a large enough effect; inconclusive means small, poorly fitted or top-dose-only effect; inactive means flat fitted curve, though single readings scatter.
# Tests used:
# CRL-7250 = normal cell line; assay: Cytotoxic Profiling of Annotated Libraries Using Quantitative High-Throughput Screening (AID 1296008); details: Five cell lines viability, CellTiter-Glo ATP luminescence, 48-72 h; max response: active compounds read low; further: potency means the concentration at half of the fitted maximal effect; on max response: on the % scale 0 is the no-effect control and ±100 the full control effect
# Method in brief: (§1)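 Cytotoxicity was measured as CellTiter-Glo ATP luminescence, read after 10 min at room temperature. Compound treatment of the cells lasted 48 or 72 hr at 37 degrees Celsius in a qHTS format.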
# HEK293 = assay: as above; details: Five cell lines viability, CellTiter-Glo ATP luminescence, 48-72 h; max response: active compounds read low
# Method in brief: as §1
# HaCat [1] = assay: as above; details: Five cell lines viability, CellTiter-Glo ATP luminescence, 48-72 h; max response: active compounds read low
# Method in brief: as §1
# NIH3T3 = assay: as above; details: Five cell lines viability, CellTiter-Glo ATP luminescence, 48-72 h; max response: active compounds read low
# Method in brief: as §1
# HACAT [2] = assay: qHTS assay to identify novel small-molecules to repurpose for Merkel cell carcinoma treatment (AID 1296009); details: MCC and control cell lines, CellTiter-Glo viability, 72 h; at 44.8 µM (top of the series) unless noted
# Method in brief: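 72 hr, 37 degree celsius; NPC 8-pt / MIPE 11-pt dose response; compound pinned in DMSO; CellTiter-Glo, 10 min RT, luminescence; normalized to no-cell and DMSO controls.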
# Further: nearly all actives have a fitted effect of over 60% in size.
structure (smiles),measurement,setting,value
CC#CC(=O)Nc1ccc2ncnc(Nc3cccc(Br)c3)c2c1,Potency,CRL-7250,6510 nM (active)
same,Potency,HEK293,3660 nM (active)
same,Potency,HaCat [1],32.6 nM (active)
C=C1C(=O)OC2/C=C(\COC(C)=O)CC/C=C(\C=O)CC(OC(=O)CC(C)C)C12 (stereo not drawn),Potency,CRL-7250,7960 nM (active)
same,Potency,HEK293,2820 nM (active)
COc1cc(CCC2=NN=C(NC(=O)c3ccc(N4C[C@@H](C)N[C@@H](C)C4)cc3)C2)cc(OC)c1,Potency,CRL-7250,10300 nM (active)
same,Potency,HEK293,18400 nM (active)
same,max response,HaCat [1],-66.4%
C=C1CC[C@@H]2[C@](C)(CO)[C@H](O)CC[C@@]2(C)[C@@H]1C/C=C1/C(=O)OCC1O (stereo partly drawn),Potency,CRL-7250,18400 nM (active)
same,Potency,HEK293,7310 nM (active)
same,max response,HaCat [1],-10.5%
COC1CC(=O)C23C(=O)NC(Cc4c[nH]c5ccccc45)C2C(C)C2(C)OC2C3/C=C/CC(C)CC1O (stereo not drawn),Potency,CRL-7250,5020 nM (active)
same,Potency,HEK293,7090 nM (active)
CC(O)C(C)n1ncn(-c2ccc(N3CCN(c4ccc(OCC5COC(Cn6cncn6)(c6ccc(Cl)cc6Cl)O5)cc4)CC3)cc2)c1=O (stereo not drawn),outcome,CRL-7250,inactive
same,Potency,HEK293,16400 nM (active)
same,max response,HaCat [1],-3.2%
C[C@@H]1CN(CC(=O)N2CC(C)(C)c3ncc(Cc4ccc(F)cc4)cc32)[C@@H](CN2CCOC[C@H]2C)CN1,max response,CRL-7250,-4.83%
same,max response,HEK293,-21.9%
same,outcome,HaCat [1],inactive
same,outcome,NIH3T3,inactive
same,outcome,HACAT [2],inactive
C/C1=C\[C@@H](C)C[C@@H](C)[C@@H](Cc2cnco2)OC(=O)/C(C)=C/[C@@H](C)C[C@@H](C)[C@@H](Cc2cnco2)OC1=O,Potency,CRL-7250,2520 nM (active)
same,Potency,HEK293,632 nM (active)
same,max response,HaCat [1],-7.73%
same,max response,NIH3T3,-16.6%
CC[C@H]1CN(c2nc(N)c(C(N)=O)nc2Cl)CCN1C1CCN(Cc2ccc(Cl)cc2)CC1,max response,CRL-7250,4.79%
same,max response,HEK293,-6.38%
same,outcome,HaCat [1],inactive
same,max response,NIH3T3,0.303%
same,outcome,HACAT [2],inactive
COc1cc(C[C@H]2C(=O)OC[C@@H]2Cc2ccc(OC)c(OC)c2)ccc1O,Potency,CRL-7250,508 nM (active)
same,Potency,HEK293,1010 nM (active)
same,outcome,HaCat [1],inactive
same,max response,NIH3T3,-24.5%
same,outcome,HACAT [2],inactive
COc1cc(O)cc(OC2OC(CO)C(O)C(O)C2O)c1 (stereo not drawn),max response,CRL-7250,-0.834%
same,max response,HEK293,0.556%
same,max response,HaCat [1],-5.91%
same,outcome,NIH3T3,inactive
COC(=O)c1cc2c(C(F)(F)F)cc(-c3ccccc3)cc2n1O,max response,CRL-7250,-4.54%
same,max response,HEK293,0.379%
same,outcome,HaCat [1],inactive
same,outcome,NIH3T3,inactive
same,outcome,HACAT [2],inactive
CCCCC1CCN(CCCN2C(=O)CCc3ccccc32)CC1,max response,CRL-7250,-13.3%
same,Potency,HEK293,18400 nM (active)
same,max response,HaCat [1],-2.1%
same,max response,NIH3T3,-7.86%
Cc1ccc(NC(=O)c2ccc(CN3CCNCC3)cc2)cc1Nc1nccc(-c2cccnc2)n1,max response,CRL-7250,-21.4%
same,Potency,HEK293,10300 nM (active)
same,outcome,HaCat [1],inactive
same,outcome,NIH3T3,inactive
same,outcome,HACAT [2],inactive
CS(=O)(=O)c1ccc(Oc2cc(F)cc(C#N)c2)c2c1[C@H](O)C(F)(F)C2,outcome,CRL-7250,inactive
same,max response,HEK293,1.03%
same,max response,HaCat [1],-0.258%
same,max response,NIH3T3,-14.9%
C=CC(=O)Nc1ccc(CN2C(=O)N(c3cc(OC)cc(OC)c3)Cc3cnc(Nc4ccc(N5CCN(C)CC5)cc4)nc32)cc1,Potency,CRL-7250,411 nM (active)
same,Potency,HEK293,11600 nM (active)
same,Potency,HaCat [1],5170 nM (active)
same,Potency,NIH3T3,8200 nM (active)
CC(=O)OC(C)(C)/C=C/C(=O)C(C)(O)C1C(O)CC2(C)C3CC=C(C(C)(C)C(=O)O)C(CC(=O)O)C3(C)C(=O)CC12C (stereo not drawn),max response,CRL-7250,2%
same,max response,HEK293,-1.12%
same,outcome,HaCat [1],inactive
same,outcome,NIH3T3,inactive
same,outcome,HACAT [2],inactive [at 17.4 µM]
CCNC(=O)c1noc(-c2cc(Cl)c(O)cc2O)c1-c1ccc(OC)cc1,Potency,CRL-7250,461 nM (active)
same,Potency,HEK293,206 nM (active)
same,Potency,HaCat [1],259 nM (active)
same,Potency,NIH3T3,920 nM (active)
Cc1sc2c(c1C)C(c1ccc(Cl)cc1)=N[C@H](CC(=O)NCCCCNC(=O)COc1cccc3c1C(=O)N([C@H]1CCC(=O)NC1=O)C3=O)c1nnc(C)n1-2,Potency,CRL-7250,1840 nM (active)
same,Potency,HEK293,2590 nM (active)
same,max response,HaCat [1],-67.4%
same,max response,NIH3T3,-0.715%
CCNC(=O)Nc1ccc(-c2nc3c(c(N4CCOCC4C)n2)CCN(C2COC2)C3)cc1 (stereo not drawn),Potency,CRL-7250,206 nM (active)
same,Potency,HEK293,1460 nM (active)
same,max response,HaCat [1],-28.1%
same,Potency,NIH3T3,2310 nM (active)
